Outcome and AC50 data for 13 compounds are collected here from PubChem BioAssay (EPA / NIEHS).

Test [1] can be described thus: BSK_hDFCGF_Proliferation: Cell Proliferation Assessment in the BioMAP Diversity Plus: hDFCGF Assay (AID 2283059).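 Also: curves fitted for both rise and fall of signal versus DMSO baseline.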 The note with it: primary human foreskin fibroblasts. The method in brief:
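Steps: dose primary human dermal fibroblasts (foreskin); […] fix in 10% TCA; stain with 0.1% SRB; read 560 nm; fit gain or loss of signal against DMSO.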

Read-out in test [2]: Macrophage colony-stimulating factor (MCSF), CSF1 (gene 1435)
Description: BSK_hDFCGF_MCSF: BioMAP Diversity Plus: hDFCGF Assay for Macrophage colony-stimulating factor (MCSF) Biomarker Activity (AID 2283060). To be noted: primary human foreskin fibroblasts; actives raise or lower the signal. The method in brief:
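ELISA read-out of M-CSF in human dermal foreskin fibroblast cultures, 24 h after chemical dosing; gain or loss of signal fitted bidirectionally relative to DMSO baseline.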

The nature of test [3]: BSK_hDFCGF_SRB: Viability Assessment in the BioMAP Diversity Plus: hDFCGF Assay (AID 2283061).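 Also: cells exposed to compound for 24 h before the read.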 To be noted: primary human foreskin fibroblasts. The method in brief:
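Primary human foreskin fibroblasts; 24 h post-dose; fixed 10% TCA, stained 0.1% SRB, A560 read; total protein as overt cytotoxicity measure; curves fit bidirectionally vs DMSO control.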

Read-out in test [4]: TIMP metallopeptidase inhibitor 1 (TIMP1), TIMP1 (gene 7076)
Description: BSK_hDFCGF_TIMP1: BioMAP Diversity Plus: hDFCGF Assay for TIMP metallopeptidase inhibitor 1 (TIMP1) Biomarker Activity (AID 2283062). The note with it: primary human foreskin fibroblasts; actives raise or lower the signal. The method in brief: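 ELISA readout of TIMP-1 from human dermal foreskin fibroblast cultures 24 h post-dosing. Curves were fitted in both directions against DMSO baseline, with SRB total-protein staining in parallel cultures as a cytotoxicity check.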

Read-out in test [5]: Monokine induced gamma interferon (MIG), CXCL9 (gene 4283)
Description: BSK_hDFCGF_MIG: BioMAP Diversity Plus: hDFCGF Assay for Monokine induced gamma interferon (MIG) Biomarker Activity (AID 2283063). The note with it: primary human foreskin fibroblasts; actives raise or lower the signal. The method in brief:
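Fibroblasts (human foreskin, primary) dosed, 24 h, MIG by ELISA; fit bidirectional vs DMSO.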

Read-out in test [6]: Matrix Metallopeptidase 1 (MMP1), MMP1 (gene 4312)
Description: BSK_hDFCGF_MMP1: BioMAP Diversity Plus: hDFCGF Assay for Matrix Metallopeptidase 1 (MMP1) Biomarker Activity (AID 2283064). To be noted: primary human foreskin fibroblasts; actives raise or lower the signal. An outline of the steps: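 Primary human foreskin fibroblasts in the hDFCGF system were dosed with test chemical, and MMP1 was measured by ELISA 24 h later. Values come from bidirectional curve fitting against the DMSO baseline.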

Read-out in test [7]: Vascular cell adhesion molecule 1 (VCAM1), VCAM1 (gene 7412)
Description: BSK_hDFCGF_VCAM1: BioMAP Diversity Plus: hDFCGF Assay for Vascular cell adhesion molecule 1 (VCAM1) Biomarker Activity (AID 2283065).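 As to AC50: VCAM-1 protein level quantified by ELISA after 24 h chemical exposure.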 The note with it: primary human foreskin fibroblasts; actives raise or lower the signal. An outline of the steps: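 ELISA read-out of VCAM-1 on human skin fibroblasts, 24 h post-dose; gain or loss of signal fitted bidirectionally against DMSO baseline.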

Read-out in test [8]: Plasminogen activator inhibitor-1 (PAI1), SERPINE1 (gene 5054)
Description: BSK_hDFCGF_PAI1: BioMAP Diversity Plus: hDFCGF Assay for Plasminogen activator inhibitor-1 (PAI1) Biomarker Activity (AID 2283066). To be noted: primary human foreskin fibroblasts; actives raise or lower the signal. An outline of the steps: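 Primary dermal fibroblasts (human foreskin), hDFCGF system; compound 24 h; PAI-1 by ELISA; bidirectional fit vs DMSO control.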

Read-out in test [9]: Intercellular Adhesion Molecule 1 (ICAM1), ICAM1 (gene 3383)
Description: BSK_KF3CT_ICAM1: BioMAP Diversity Plus: KF3CT Assay for Intercellular Adhesion Molecule 1 (ICAM1) Biomarker Activity (AID 2283067). To be noted: primary human keratinocytes with fibroblasts; actives raise or lower the signal. An outline of the steps:
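ELISA readout of ICAM-1; KF3CT human skin co-culture (keratinocytes + foreskin fibroblasts), 24 h post-dose; gain/loss fit vs DMSO baseline.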

Read-out in test [10]: Interferon-gamma inducible Protein 10 (IP10), CXCL10 (gene 3627)
Briefly: BSK_KF3CT_IP10: BioMAP Diversity Plus: KF3CT Assay for Interferon-gamma inducible Protein 10 (IP10) Biomarker Activity (AID 2283068). To be noted: primary human keratinocytes with fibroblasts; actives raise or lower the signal. The method in brief: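 KF3CT co-culture (keratinocytes + foreskin fibroblasts), 24 h compound, IP-10 by ELISA; bidirectional fit vs DMSO baseline.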

Where “and” joins values, the source holds several entries; their conditions need not be identical. Equal values may be shown once. Where a structure was tested more than once in an assay, its records may differ in their call. Calls of active or inactive are those of the source. The calls were made as follows: active = hit-call score of the fitted dose curve at least 0.9, where 1 is the maximum; inactive = score below 0.9.

As to `N#Cc1cc(Br)c(O)c(Br)c1`, the outcome in [1], in test [2], in [3], in [4], in [5] and in test [6] was inactive. The outcome in [7], in test [8], in test [9] and in test [10] was inactive.

With `CC(C)Oc1cc(-n2nc(C(C)(C)C)oc2=O)c(Cl)cc1Cl`, the concentration at half-maximal activity (AC50) (as a rule, the midpoint of the concentration-response curve, whichever way the signal moves) was 29.5 µM (active) in test [1]; 15.2 µM (active) in [2]; 28.6 µM (active) in [3]; 5.65 µM (active) in test [6]; 32 µM (active) in [7]; 24.4 µM (active) in test [8]. Moreover, the AC50 in test [10] is 14.9 µM (active). Moreover, the outcome in test [4], in test [5] and in test [9] was inactive.

Regarding `CCCCC(CC)COC(=O)c1ccccc1C(=O)OCC(CC)CCCC` (stereo unspecified), the values for the AC50 in [1] and in [10] were 4.85 µM (active) and 15.1 µM (active), respectively. Moreover, the result in test [2], in test [3], in test [4], in test [5], in test [6] and in test [7] was inactive. For the same compound, the outcome in test [8] and in test [9] was inactive.

For the compound `COC(=O)C(C)Oc1ccc(Oc2ccc(Cl)cc2Cl)cc1` (stereo unspecified), the AC50 in test [1] is 29.5 µM (active) and 36.7 µM (active); in test [9] it was 25.1 µM (active); in [10], 25.4 µM (active) and 20 µM (active). In addition, the outcome in test [1], in [2], in test [3], in test [4], in test [5] and in test [6] was inactive. The result in [7], in test [8], in test [9] and in test [10] was inactive.

Take `COP(=S)(OC)Oc1nc(Cl)c(Cl)cc1Cl`: the half-maximal activity concentration (AC50) in test [1] is 28.2 µM (active); in [2], 30 µM (active); in test [5], 14.9 µM (active); in test [7], 5.76 µM (active). The result in [3], in test [4], in test [6], in test [8], in test [9] and in [10] was inactive.

Turning to `CCOc1cc(Oc2ccc(C(F)(F)F)cc2Cl)ccc1[N+](=O)[O-]`, the AC50 in [1] is 10.6 µM (active); in [2], 6.77 µM (active); in [6], 2.89 µM (active); in [8], 5.49 µM (active). The result in test [3], in test [4], in test [5], in test [7], in test [9] and in [10] was inactive.

For `CCCN(CCC)c1c([N+](=O)[O-])cc(S(N)(=O)=O)cc1[N+](=O)[O-]`, the AC50 is 24.3 µM (active) [middle of 4 runs] in test [1]; 32.9 µM (active) and 30.5 µM (active) and 31.2 µM (active) in [2]; 21.1 µM (active) and 29.3 µM (active) and 31.4 µM (active) in test [3]; 33.5 µM (active) and 34 µM (active) in test [4]; 32 µM (active) and 34.1 µM (active) in [5]; 33.6 µM (active) and 348 nM (active) in test [6]. In addition, the AC50 in test [7] is 32.7 µM (active) and 35.6 µM (active); in test [8], 21.1 µM (active) and 21.6 µM (active). The result in [2], in test [4], in test [5], in test [6], in [7] and in test [8] was inactive. For the same compound, the result in [9] and in [10] was inactive.

In the case of `Fc1ccc(Oc2ccnc3cc(Cl)cc(Cl)c23)cc1`, the AC50 in test [1] was 11.7 µM (active); in test [2], 16.4 µM (active); in test [3] it was 15.3 µM (active); in [5], 26.6 µM (active); in test [6] it was 35.3 µM (active); in test [7], 13.2 µM (active). Further, the AC50 is 18 µM (active) in test [8] and 17.9 µM (active) in test [10]. The outcome in test [4] and in [9] was inactive.

As to `CC(C)C1(C)N=C(c2nc3ccccc3cc2C(=O)O)NC1=O` (stereo unspecified), the outcome in [1], in test [2], in test [3], in test [4], in [5] and in test [6] was inactive. Further, the result in test [7], in test [8], in test [9] and in [10] was inactive.

On to `COc1cnc(OC)n2nc(NS(=O)(=O)c3c(OCC(F)F)cccc3C(F)(F)F)nc12`, for which the result in [1], in test [2], in test [3], in [4], in [5] and in [6] was inactive. Further, the outcome in test [7], in test [8], in test [9] and in test [10] was inactive. The AC50 in test [4] is 20 µM (active); in test [10], 34.2 µM (active).

Turning to `O=C(Nc1ccccc1)Nc1ccnc(Cl)c1`, the outcome in test [1], in test [2], in [3], in test [4], in [5] and in test [6] was inactive. The outcome in [7], in test [8], in test [9] and in test [10] was inactive.

In the case of `COC(=O)N(OC)c1ccccc1COc1ccn(-c2ccc(Cl)cc2)n1`, the AC50 in test [1] is 1.84 µM (active); in test [2], 20 µM (active); in test [3], 13.4 µM (active); in test [6], 4.62 µM (active); in test [8], 2.46 µM (active); in test [10], 6.72 µM (active). Moreover, the outcome in test [4], in [5], in test [7] and in test [9] was inactive.

With `CN(C)C(=S)SSC(=S)N(C)C`, the AC50 is 2.76 µM (active) in [1]; 4.39 µM (active) in test [2]; 4.96 µM (active) in test [3]; 9.76 µM (active) in test [4]; 3.01 µM (active) in test [5]; 5.34 µM (active) in test [6]. The AC50 is 4.12 µM (active) in [7], 5.64 µM (active) in test [8], 6.42 µM (active) in test [9] and 6.1 µM (active) in test [10].
